Shown are actives, neighbours in structure and some others; about 7.9% of the full set was active somewhere.
Lassa entry inh: qHTS for Inhibitors of binding or entry into cells for Lassa Virus. Potency, µM (titrated, usually from 37.9 µM), inactives show at the highest dose activity change, negative = inhibition, most hits filed as inhibitors. hit rate 1.2% among 300,000. Lassa virus pseudotype entry inhibition, cell reporter; calls by dose curve; tested in HEK293 cells; also: potency is read from the fitted curve at half-maximal effect; nearly all actives have a fitted effect of over 50% in size
HCV inh: qHTS Assay for Inhibitors of Hepatitis C Virus (HCV). Huh7.5.1 HCVcc-Cre infection, luciferase reporter, 44 h. Potency, µM (titrated, usually from 41.8 µM), inactives show top-dose activity change, negative = inhibition, usual class: inhibitors. hit rate 3.4% among 340,000. AID 651820, 2012; active = well fitted inhibition curve with a large enough effect; inconclusive = small, poorly fitted or top-dose-only effect, or another doubt; inactive = no such curve, though single readings can be large or run the other way; also: potency is read from the fitted curve at half-maximal effect
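Luciferase read-out (15 sec integration) after a 15 min room-temperature substrate step quantifies HCVcc-Cre infection. Cells, 1,000 per well, had compound added 4 h post-plating, then virus at ~0.5 moi, and were cultured 44 h.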
HCMV antiviral: qHTS Assay for inhibitors of the human cytomegalovirus (HCMV); HFF cells, HCMV-luciferase reporter, 72 h; stronger effect = lower value; activity change, negative = inhibition, % at 57.5 µM; hit rate 4.5% among 410,000; in the data active = activity change below about -60%; inconclusive = no clear call, values can overlap the other calls; inactive = above about -39%
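Screen run at 2 compound doses on HFFs infected with reporter HCMV, MOI 1 PFU/cell. Luciferase activity from cell lysates at 72 h post infection gave inhibition relative to buffer-only and Salinomycin wells.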
FMDV inh: High Throughput Screening for Foot and Mouth Disease Virus Antivirals; hit rate 1.2% among 410,000; FMDV antiviral cell-based qHTS; Potency, µM (series often up to 57.9 µM), for inactives: at the top dose activity change, negative = inhibition, hits mostly inhibitors; calls by dose curve; tested in HEK293T cells; also: read-out not given here; potency is read from the fitted curve at half-maximal effect; nearly all actives have a fitted effect of over 45% in size
MARV entry inh: qHTS for inhibitors of binding or entry into cells for Marburg Virus; AID 540276, 2011; hit rate 1.8% among 300,000; Marburg virus pseudotyped entry inhibition, cell reporter; Potency, µM (series often up to 37.8 µM), inactives show at the highest dose activity change, negative = inhibition, usual class: inhibitors; calls by dose curve; tested in HEK293 cells; also: potency is read from the fitted curve at half-maximal effect
Active calls of the source: *; ? = inconclusive; . = not tested or not shown; [ ] = another dose, or the depositor's remark. % is scaled to controls: 0 for no effect and ±100 for the full control effect.

SMILES	Lassa entry inh	HCV inh	HCMV antiviral	FMDV inh	MARV entry inh
CCN(CC)CCOC(=O)C(c1ccccc1)c1ccccc1	1%	-19%[8.37 µM]	-10	-20%	-35%
S=C(NCc1cccs1)Nc1cccc(Cl)c1	-12%	-16%	-69*	33%	1%
N#CCCN(Cc1ccccc1)C(C(=O)NC1CCCCC1)c1cc2ccccc2o1 (stereo unspecified)	.	.	-60*	-25%	.
CN(C(=O)COc1ccccc1C(=O)NCCOc1ccccc1)c1ccccc1	11µM*	8.9µM*	-93*	8.9µM*	?
CCn1c(C(=O)N2CCCC(C(=O)O)C2)cc2sccc21 (stereo unspecified)	8%	11%	3	-7%	19%
COc1ccc(CCNC(=S)N2CCN(S(=O)(=O)c3ccc(C)cc3)CC2)cc1	2%	?	-98*	7%	-14%
COc1cc(C(=O)OCc2cc3ccccc3[nH]c2=O)cc(OC)c1OC	-23%	-3%	-86*	28%	2%
Cc1ccc(/C=C2\SC(=S)N(CCCC(=O)Nc3ccccn3)C2=O)cc1	2.2µM*	?	-104*	?	?
CCOc1ccccc1NC(=O)c1ccc(Cl)c(NC(=O)CC(c2ccccc2)c2ccccc2)c1	-4%	6%	-36	.	15µM*
COc1cccc(Nc2nc3ccc(C(=O)c4ccccc4)cc3n3c(C)nnc23)c1	-9%[46.1 µM]	.	-2	-19%	3%[46.1 µM]
Oc1ccccc1N=N/C(=N/Nc1ccccc1O)c1ccccc1	.	4%[8.37 µM]	30	4%	.
Cc1cc(C(=O)CSc2nc(N)cc(N)n2)c(C)n1CCc1ccc(F)cc1	?	?	?	25µM*	?
CC1CCCN(C(=O)COC(=O)Cn2cnc3ccccc32)C1 (stereo unspecified)	13%	6%	-22	9%	2%
O=C(CC(=O)c1ccccc1O)c1ccc(F)cc1	?	32µM*	23	28%	?
COc1ccc(-n2c(C)c(C(C)=O)c3cc(OC(C)=O)ccc32)cc1	.	?	-80*	-14%	.
CCCCCC1CCC(c2n[nH]c(=S)n2C)CC1 (stereo unspecified)	?	-3%	-82*	7%	?
Cc1cnc(C)c(-c2cccc3c2OC(CNC(=O)/C=C/c2ccncc2)C3)n1 (stereo unspecified)	.	.	.	-9%	.
Cc1nn2c(=O)cc(COC(=O)c3ccc(NC(=O)c4cccs4)cc3)nc2s1	13%[46.1 µM]	.	-100*	14µM*	.
Cn1c(C2CCC2)nc2cc(C(=O)N3CCOc4ccccc4C3)cc(NC(=O)C3CCCO3)c21 (stereo unspecified)	.	.	.	-7%	.
CCC(NC(=O)Nc1cc(OC)ccc1OC)c1c(-n2cccc2)sc2c1CCN(CC)C2 (stereo unspecified)	1%[46.1 µM]	.	-73*	5%	.
CCc1c(C)sc2c1CCN(C(=O)Nc1cc(C)ccc1C)C2c1ccc(OC)cc1 (stereo unspecified)	1%[46.1 µM]	.	-14	-3%	.
CCOC(C(=O)OC[C@@H](O)CN(CC)CC)(c1ccccc1)c1ccccc1	.	.	.	.	-25%
Cc1ccc(NC(=O)CN(CCc2ccccc2)S(=O)(=O)c2ccccc2)c(C)c1	-29%[46.1 µM]	.	-12	-7%	.
ON=C1c2ccccc2-c2cc(Br)ccc21	1%	?	-64*	0%	16%
CC(=O)Nc1nonc1-c1nnc(SCc2ccc(F)cc2)n1C	7%[46.1 µM]	.	29	-13%	18%[46.1 µM]
SMILES	Lassa entry inh	HCV inh	HCMV antiviral	FMDV inh	MARV entry inh
O=C(CCSCc1ccc(Cl)cc1)NC1CCCC1	?	8%	-102*	-12%	11%
CC(C)(C)C(=O)Nc1ccc(N2CCN(c3ccc(C(F)(F)F)cn3)CC2)nc1	7%[46.1 µM]	-10%	-10	-15%	6%[46.1 µM]
CCC(=NCCc1c[nH]c2ccccc12)c1c(O)n(-c2ccc(C)cc2)c(=O)[nH]c1=O	1.8µM*	-1%	-4	-9%	?
Cc1ccc(CNC(=O)CCc2c(C)nc3c(-c4ccc(F)cc4)c(C)nn3c2C)cc1	-6%[46.1 µM]	.	2	3%	3%[46.1 µM]
O=C(Oc1cccc(OC(=O)c2ccco2)c1)c1ccco1	.	2%	1	-12%	.
COc1ccc(/C=C/c2cc(-c3ccc(C)cc3)o[n+]2C)cc1	?	?	-104*	2.8µM*	?
CC(=O)c1ccccc1NC(C(=O)NC(C)(C)CC(C)(C)C)C1CC1 (stereo unspecified)	.	.	-13	.	.
